A short description of assay [1]: compounds binding Alexa647 anti-His antibody – biochemical, small-molecule microarray, 635 nm fluorescence, artefact control for SMM control protein annotation, primary screen (AID 1128).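 Also: score merges feature fluorescence with signal-to-noise for each printed compound spot.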 The conditions noted are these: higher = more signal.
For assay [2], the system named is Human papillomavirus type 1a E7 protein (residues 1-88). Nature of the assay: HPV1a E7 small-molecule binders, primary screen, biochemical, small-molecule microarray, residues 1-88, 635 nm (AID 1129). The following applies: small-molecule microarray binding, fluorescence 635 nm; higher = more signal.
The target of assay [3] is Focal adhesion kinase 1 (Homo sapiens) (UniProt Q05397). Nature of the assay: PTK2 protein binding on printed compound slides – biochemical, small-molecule microarray, 635/667 nm fluorescence, BSA, DTT, primary screen (AID 1130).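 Also: composite of spot emission at 667 nm and signal to noise over triplicate slides.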 The following applies: 635 nm fluorescence, higher = more signal.
For assay [4], the system named is Fibrinogen (Alexa647-labelled). Nature of the assay: Alexa647-fibrinogen binding to printed small molecules – biochemical, small-molecule microarray, 635/667 nm fluorescence, artefact control for SMM control-protein annotation, profiling panel (AID 1131).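 Also: z-score merges 667 nm fluorescence with per-spot signal-to-noise over triplicate slides.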 The following applies: fibrinogen-A647 binding fluorescence, higher = more signal.
The target of assay [5] is Follistatin (Homo sapiens) (UniProt P19883). Nature of the assay: FST protein binding to printed compounds – biochemical, small-molecule microarray, 635/667 nm fluorescence, primary screen (AID 1132). The following applies: 635 nm fluorescence, higher = more signal.
Assay [6] addresses Fibroblast growth factor 2 (Homo sapiens) (UniProt P09038). Nature of the assay: basic fibroblast growth factor binding to printed compounds – biochemical, small-molecule microarray, 635/667 nm fluorescence, primary screen (AID 1133). The following applies: FGF2, fluorescence 635/667, higher = more signal.
Assay [7] can be described thus: JC-1 mitochondrial potential readout, lung cancer cells – cell-based, A549, JC-1 fluorescence, basal, 24 h, 100 nL, profiling panel (AID 1138).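 Also: A549 lung adenocarcinoma cells under basal conditions with no added stimulus; test concentration not given here.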 The following applies: higher = more signal.
Another assay concerns Lefty1. In words: Lefty1 protein binding to printed compounds – biochemical, small-molecule microarray, 635/667 nm fluorescence, primary screen (AID 1139). The following applies: fluorescence 635/667, higher = more signal.
For assay [8], the system named is wheat germ agglutinin (Triticum aestivum), Alexa647-labelled. In words: Alexa647-WGA lectin binding to printed small molecules – biochemical, small-molecule microarray, 635/667 nm fluorescence, artefact control for SMM control-protein annotation, profiling panel (AID 1140).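 Also: score merges 667 nm feature emission with signal to noise over triplicate slides.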 The conditions noted are these: WGA-A647 binding, 635 nm fluorescence, higher = more signal.

Assay [9] addresses Luciferin 4-monooxygenase (Photinus pyralis) (UniProt P08659). In words: inhibition of purified Photinus pyralis luciferase – biochemical, luminescence, purified enzyme, 2006 set, primary screen (AID 1141).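 Also: cell-free assay with purified firefly luciferase at 100 ng per well in PBS; test concentration not given here.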 The conditions noted are these: purified firefly luciferase, SteadyGlo luminescence, 30 min; higher = more signal, called active from +8 up or from −8 down.
The subject of assay [10] is Wnt5a (protein binding on small-molecule microarray). In words: small molecules binding Wnt5a protein – biophysical, small-molecule microarray, 635/667 nm fluorescence, primary screen (AID 1142).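 Also: fluorescence read at 667 nm with signal to noise per printed feature.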 The following applies: 635 nm fluorescence, higher = more signal.
Assay [11] is described as follows: ATP-based viability of Huh7 replicon cells – cell-based, CellTiter-Glo luminescence, basal, 48 h, cytotoxicity control for HCV replication inhibitor project, primary screen (AID 1143).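 Also: Huh7 hepatoma cells carrying a hepatitis C replication reporter with no stimulus; test concentration not given here.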 The following applies: higher = more signal, called active from +8 up or from −8 down. In general terms: Replicon systems follow genome replication, usually without infectious particles.

The nature of assay [12]: Pseudomonas biofilm growth suppression – PAO1 strain, BacTiter-Glo luminescence, LB-PBS, primary screen (AID 1144). The conditions noted are these: P. aeruginosa PAO1 biofilm, 12 h, higher = more signal.
Assay [13] in a line: basal CRE-LacZ reporter activity in PC12 – cell-based, unstimulated, primary screen (AID 1145). The following applies: no forskolin, luminescence, 4.5 h, higher = more signal, called active from +8 up or from −8 down.
Assay [14] can be described thus: forskolin-driven CRE-LacZ activity in PC12 – cell-based, CRE-LacZ reporter, forskolin-stimulated, primary screen (AID 1146).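 Also: PC12 cells with 6xCRE LacZ reporter stimulated by forskolin 10 µM; beta-galactosidase reporter signal reflecting CREB driven transcription.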 The following applies: luminescence, 4.5 h, higher = more signal, called active from +8 up or from −8 down.
The target of assay [15] is Streptavidin (Streptomyces avidinii) (UniProt P22629). In words: compounds binding control protein streptavidin – biophysical, small-molecule microarray, 635/667 nm fluorescence, artefact control for SMM compound annotation, primary screen (AID 1147).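 Also: signal reflects streptavidin binding to arrayed compounds as a control protein.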 The following applies: higher = more signal.
The nature of assay [16]: probe aInhba binding on compound microarray – biochemical, small-molecule microarray, 635/667 nm fluorescence, primary screen (AID 1148).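 Also: score merges 667nm spot fluorescence with signal-to-noise for antibody binding to printed compounds.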 The conditions noted are these: higher = more signal.
Assay [17] concerns the target Torsin-1A (Homo sapiens) (UniProt O14656). In words: TOR1A wild-type binding on microarray – cell lysate, small-molecule microarray, lysate, 635/667 nm, primary screen (AID 1149). The conditions noted are these: COS7 hTOR1A-WT lysate, 635 nm fluorescence, higher = more signal.
Assay [18] shares this target. In words: torsin A mutant lysate binding on microarrays – cell lysate, small-molecule microarray, COS7 lysate, 635/667 nm fluorescence, primary screen (AID 1150).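 Also: score pools 667 nm emission and signal to noise measuring lysate protein binding.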 The conditions noted are these: COS7 hTOR1A mutant lysate, 635 nm fluorescence, higher = more signal.
Assay [19] relates to Sonic hedgehog protein (Shh). Nature of the assay: Sonic hedgehog microarray binding compounds – biochemical, small-molecule microarray, 635/667 nm fluorescence, primary screen (AID 1151).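 Also: Shh protein binding to compounds spotted on small-molecule microarray slides; score combines spot fluorescence intensity with signal-to-noise across triplicate slides.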 The conditions noted are these: 635 nm fluorescence, higher = more signal.

Structures are written as SMILES. Activity calls are given as the source filed them. Unless noted, no rule for the calls is given here.

Sequence of Follistatin (Homo sapiens) (P19883 whole entry, looked up): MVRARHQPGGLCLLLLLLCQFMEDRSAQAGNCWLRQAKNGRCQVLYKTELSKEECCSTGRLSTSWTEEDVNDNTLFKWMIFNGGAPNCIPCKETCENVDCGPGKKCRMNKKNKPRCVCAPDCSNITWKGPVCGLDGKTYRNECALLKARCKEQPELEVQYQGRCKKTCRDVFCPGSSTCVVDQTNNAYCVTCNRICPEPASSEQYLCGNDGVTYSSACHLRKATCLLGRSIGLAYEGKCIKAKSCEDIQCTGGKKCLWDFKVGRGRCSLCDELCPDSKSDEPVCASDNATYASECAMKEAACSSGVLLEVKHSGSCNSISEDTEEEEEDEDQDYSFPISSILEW
Sequence of Streptavidin (Streptomyces avidinii) (P22629 whole entry, looked up): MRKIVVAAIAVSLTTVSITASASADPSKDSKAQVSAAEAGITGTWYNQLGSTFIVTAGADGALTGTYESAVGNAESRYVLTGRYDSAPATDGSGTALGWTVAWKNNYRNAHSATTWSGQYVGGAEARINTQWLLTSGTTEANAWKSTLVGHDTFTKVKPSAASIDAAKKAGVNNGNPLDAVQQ
Sequence of Torsin-1A (Homo sapiens) (O14656 whole entry, looked up): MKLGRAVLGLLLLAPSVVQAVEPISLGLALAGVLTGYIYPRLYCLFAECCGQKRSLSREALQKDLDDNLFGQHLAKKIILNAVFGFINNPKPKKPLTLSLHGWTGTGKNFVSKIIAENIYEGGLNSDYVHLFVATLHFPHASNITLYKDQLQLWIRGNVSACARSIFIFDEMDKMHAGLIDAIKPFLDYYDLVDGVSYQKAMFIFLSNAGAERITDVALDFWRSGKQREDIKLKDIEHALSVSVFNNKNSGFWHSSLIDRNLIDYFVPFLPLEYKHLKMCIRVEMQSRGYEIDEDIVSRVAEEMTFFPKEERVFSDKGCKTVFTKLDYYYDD
Sequence of Luciferin 4-monooxygenase (Photinus pyralis) (P08659 whole entry, looked up): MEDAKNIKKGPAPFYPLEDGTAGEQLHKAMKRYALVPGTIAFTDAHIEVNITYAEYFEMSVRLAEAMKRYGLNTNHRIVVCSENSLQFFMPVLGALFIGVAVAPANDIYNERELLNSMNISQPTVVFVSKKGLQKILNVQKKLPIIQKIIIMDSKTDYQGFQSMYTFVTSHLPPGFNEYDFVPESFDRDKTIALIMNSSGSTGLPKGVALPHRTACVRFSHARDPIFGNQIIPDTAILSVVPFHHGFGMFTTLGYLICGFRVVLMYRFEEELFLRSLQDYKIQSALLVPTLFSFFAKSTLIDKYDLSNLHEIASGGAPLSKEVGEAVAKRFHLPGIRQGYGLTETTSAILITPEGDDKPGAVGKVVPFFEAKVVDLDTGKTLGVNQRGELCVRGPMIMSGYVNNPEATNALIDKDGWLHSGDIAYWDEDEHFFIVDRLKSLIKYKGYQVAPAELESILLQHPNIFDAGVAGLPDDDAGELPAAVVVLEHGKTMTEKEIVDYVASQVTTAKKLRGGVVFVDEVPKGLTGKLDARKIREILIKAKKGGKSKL
Sequence of Focal adhesion kinase 1 (Homo sapiens) (Q05397 whole entry, looked up): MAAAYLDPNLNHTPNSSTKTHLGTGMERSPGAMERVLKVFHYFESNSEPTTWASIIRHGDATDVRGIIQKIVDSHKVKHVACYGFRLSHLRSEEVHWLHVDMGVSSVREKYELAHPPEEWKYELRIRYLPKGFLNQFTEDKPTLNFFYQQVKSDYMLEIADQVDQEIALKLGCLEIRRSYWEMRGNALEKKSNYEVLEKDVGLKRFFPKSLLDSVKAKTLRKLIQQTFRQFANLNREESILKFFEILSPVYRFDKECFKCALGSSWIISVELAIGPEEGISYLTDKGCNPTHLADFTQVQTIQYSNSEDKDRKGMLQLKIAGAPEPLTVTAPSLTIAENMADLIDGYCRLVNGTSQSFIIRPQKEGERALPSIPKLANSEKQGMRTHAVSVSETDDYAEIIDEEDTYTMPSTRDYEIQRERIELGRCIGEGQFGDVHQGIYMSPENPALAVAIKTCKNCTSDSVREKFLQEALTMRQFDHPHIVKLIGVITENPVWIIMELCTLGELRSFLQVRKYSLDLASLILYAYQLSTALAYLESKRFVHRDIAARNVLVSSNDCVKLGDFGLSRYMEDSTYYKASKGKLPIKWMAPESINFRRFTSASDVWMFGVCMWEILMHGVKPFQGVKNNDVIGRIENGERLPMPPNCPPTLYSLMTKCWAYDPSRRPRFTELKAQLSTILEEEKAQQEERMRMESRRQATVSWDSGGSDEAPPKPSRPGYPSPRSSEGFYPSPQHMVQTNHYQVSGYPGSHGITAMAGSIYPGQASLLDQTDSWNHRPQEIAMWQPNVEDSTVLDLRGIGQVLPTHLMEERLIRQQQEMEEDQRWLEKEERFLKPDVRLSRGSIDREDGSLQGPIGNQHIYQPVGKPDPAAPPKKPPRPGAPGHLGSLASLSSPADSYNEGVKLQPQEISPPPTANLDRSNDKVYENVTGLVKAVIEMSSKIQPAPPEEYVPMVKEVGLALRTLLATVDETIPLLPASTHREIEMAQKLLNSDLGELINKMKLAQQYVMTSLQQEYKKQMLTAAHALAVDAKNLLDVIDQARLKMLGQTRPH
Sequence of Fibroblast growth factor 2 (Homo sapiens) (P09038 whole entry, looked up): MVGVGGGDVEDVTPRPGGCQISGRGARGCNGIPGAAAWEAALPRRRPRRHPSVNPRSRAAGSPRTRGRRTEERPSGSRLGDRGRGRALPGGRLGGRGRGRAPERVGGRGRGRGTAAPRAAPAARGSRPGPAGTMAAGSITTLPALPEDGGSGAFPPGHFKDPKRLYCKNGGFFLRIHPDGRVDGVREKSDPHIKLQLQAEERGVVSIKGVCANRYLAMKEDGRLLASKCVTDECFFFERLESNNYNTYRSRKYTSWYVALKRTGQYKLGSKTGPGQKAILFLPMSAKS

Regarding `Cc1ccc(S[C@]2(C(=O)NCCCN(C)C)CC(=O)N(Cc3cc(C(F)(F)F)cc(C(F)(F)F)c3)[C@@H]2c2ccc(CO)cc2)cc1`, the composite z-score in [1] was -0.237; in [2] it was -0.817; in [3] it was 0.145; in assay [4], -0.603; in [5] it was -0.802; in assay [6], -1.33. The composite z-score was -0.493 in the assay on Lefty1; 0.0796 in assay [8]; -0.202 in assay [10]; -0.529 in [15]; 0.0363 in assay [16]; -0.0089 with Torsin-1A (Homo sapiens) [17]. The composite z-score is -0.256 with Torsin-1A (Homo sapiens) [18] and -0.664 in assay [19]. The z-score was 0.134 in [7]; -0.303 (inactive) in assay [9]; -0.0481 (inactive) in assay [11]; -0.617 (inactive) in assay [12]; -0.152 (inactive) in assay [13]; 1.19 (inactive) in [14].

On to `COC(=O)C(CC#Cc1ccc2c(c1)[C@]1(C(=O)N2)[C@H](c2ccc(OCCO)cc2)N2[C@H](c3ccccc3)[C@H](c3ccccc3)OC(=O)[C@H]2[C@@H]1C(=O)Nc1nc2ccccc2s1)C(=O)OC`, for which the composite z-score in assay [1] is 1.6; in assay [2], 1.23; in [3], 0.633; in [4] it was 0.998; in assay [5] it was 0.989; in assay [6], 0.408. Besides, the composite z-score in the assay on Lefty1 was 0.417; in [8] it was 0.638; in [10], 0.35; in assay [15] it was 1.53; in assay [16] it was -0.157; in the assay with Torsin-1A (Homo sapiens) [17], 1.36. For the same molecule, the composite z-score with Torsin-1A (Homo sapiens) [18] was 0.414; in assay [19] it was 0.588. Further, the z-score in assay [7] was -2.05; in [9] it was -0.877 (inactive); in assay [11], -1.68 (inactive); in assay [12], -1.39 (inactive); in [13], -0.375 (inactive); in [14] it was 1.33 (inactive).

Regarding `COCCOC(=O)N1C(=O)[C@@]2(c3cc(C#Cc4ccc(OC)cc4)ccc31)[C@H](c1ccc(OCCO)cc1)N1[C@H](c3ccccc3)[C@H](c3ccccc3)OC(=O)[C@H]1[C@@H]2C(=O)N1CCN(c2ncccn2)CC1`, the composite z-score in assay [1] was 0.343; in [2], 1.15; in assay [3], 0.424; in [4], -0.51; in assay [5], 1.21; in assay [6], 1.43. Further, the composite z-score in the assay on Lefty1 is 1.28; in assay [8], -0.0073; in assay [10] it was 0.377; in assay [15] it was 0.165; in assay [16], 0.0464; with Torsin-1A (Homo sapiens) [17], 0.846. For the same molecule, the composite z-score in the assay with Torsin-1A (Homo sapiens) [18] came to 0.775; in [19] it was 1.69. The z-score was -0.918 in assay [7]; -0.618 (inactive) in assay [9]; -0.438 (inactive) in [11]; -0.112 (inactive) in assay [12]; 0.0695 (inactive) in assay [13]; 0.559 (inactive) in assay [14].

On to `CC(C)(C)OC(=O)CC[C@]1(C(=O)N2CCOCC2)N=C(c2ccc(OCCCO)cc2)O[C@H]1c1ccccc1N=[N+]=[N-]`, for which the composite z-score in [1] was found to be 2.82; in assay [2], 1.27; in assay [3], 0.566; in assay [4], 0.946; in assay [5], 1.18; in assay [6] it was 0.449. The composite z-score was 0.146 with Lefty1; 1.02 in assay [8]; 0.846 in assay [10]; 1.42 in assay [15]; 0.236 in assay [16]; 0.64 with Torsin-1A (Homo sapiens) [17]. Moreover, the composite z-score with Torsin-1A (Homo sapiens) [18] is 1.7; in [19] it was -0.371. Besides, the z-score in [7] was 2.26; in [9] it was -9.23 (active); in assay [11], -0.884 (inactive); in assay [12], 1.17 (inactive); in assay [13], 1.31 (inactive); in assay [14], -1.4 (inactive).

The values are drawn from PubChem BioAssay.
